Rin1-Abl PPI inh = inhibitors of Rin1-Abl protein binding, primary screen, biochemical, TR-FRET. Tyrosine-protein kinase ABL1 (Homo sapiens) + Ras and Rab interactor 1 (Homo sapiens), …. inhibition, % at 7.35 µM. hit rate 0.4% among 360,000. AID 588664, 2011; in the data active means inhibition above about 5%, passing the limit was not always enough
LEDGF integ inh = blockers of LEDGF/p75-dependent integrase strand transfer – biochemical, TR-FRET, high throughput, primary screen. HIV-1 integrase (with human LEDGF/p75). TR-FRET IN-LEDGF/p75 DNA integration, Eu/Cy5. inhibition, % at 3.7 µM. hit rate 0.64% among 370,000;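 active means inhibition above the screen-wide mean plus 3 SD, cut at about 13% in these data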;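 further: signal is the Cy5 over europium emission ratio at 671 and 618 nm; 0% = plate median of compound wells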
proKLK7 act = proKLK7 zymogen activators, primary screen, biochemical, fluorescence intensity | purified proKLK7, EDANS-DABCYL substrate fluorescence; 100% is mature enzyme control, 0% vehicle | hit rate 0.9% among 370,000 | Kallikrein-7 (Homo sapiens), P49862 | activation, % at 7 µM;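 active means activation above the mean of all tested compounds plus 3 SD, computed per campaign excluding outliers beyond control limits, cut at about 13% in these data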
MBD2 inh = inhibitors of MBD2 binding to methylated DNA, primary screen, biochemical, TR-FRET, DNA-binding domain, human. Methyl-CpG-binding domain protein 2 (Homo sapiens), Q9UBB5. MBD2 binding to methylated oligonucleotide. inhibition, % at 4.4 µM. hit rate 0.31% among 370,000; in the data active means inhibition above about 13%
Target sequence (Q9UBB5 whole entry, looked up, the tested form may be a part): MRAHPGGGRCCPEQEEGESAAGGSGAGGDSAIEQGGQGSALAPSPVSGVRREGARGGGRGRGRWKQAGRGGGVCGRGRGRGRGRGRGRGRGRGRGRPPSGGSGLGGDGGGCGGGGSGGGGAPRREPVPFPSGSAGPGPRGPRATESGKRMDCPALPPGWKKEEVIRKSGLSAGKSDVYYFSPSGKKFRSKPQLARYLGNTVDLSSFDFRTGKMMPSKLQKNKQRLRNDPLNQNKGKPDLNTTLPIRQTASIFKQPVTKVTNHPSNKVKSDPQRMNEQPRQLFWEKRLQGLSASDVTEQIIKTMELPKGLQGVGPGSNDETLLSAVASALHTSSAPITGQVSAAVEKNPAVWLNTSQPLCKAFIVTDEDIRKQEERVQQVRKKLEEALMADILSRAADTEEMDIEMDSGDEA
UHRF1 binding = UHRF1 methylated DNA binding inhibitors, primary screen, counter-screen for MBD2 inhibitor project, biochemical, TR-FRET, human UHRF1, single concentration. UHRF1 binding to methylated oligo. inhibition, % at 4.4 µM. hit rate 0.75% among 370,000; in the data active means inhibition above about 21%;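 further: UHRF1 SRA domain binding a hemimethylated CpG hairpin DNA probe; 0% = median of test compound wells and 100% = reference inhibitor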
Neddylation inh = inhibitors of cullin neddylation, primary screen, biochemical, TR-FRET, uHTS, NAE and Ubc12 | NEDD8-conjugating enzyme Ubc12 (Homo sapiens) + NEDD8-activating enzyme E1 regulatory … | calls only at 25 µM | hit rate 0.58% among 360,000; in the data active means inhibition above about 36%
* hit, by the source's call; i = inactive; nt = no result shown; + = active, no number. Rows were chosen to be rich in hits. Some 3.1% of all compounds tested hit in one or more screens of this group.

SMILES	Rin1-Abl PPI inh	LEDGF integ inh	proKLK7 act	MBD2 inh	UHRF1 binding	Neddylation inh
COc1ccccc1N1CCN(C(=O)c2cc3c(=O)n4ccccc4nc3s2)CC1	0	0	7	2	1	i
COc1cccc(C(=O)NNS(=O)(=O)c2ccccc2)c1	-3	3	0	0	0	i
CCOCCCNC(=O)/C(C#N)=C/c1ccc(-c2ccc(S(=O)(=O)N3CCOCC3)cc2)o1	-11	nt	nt	nt	nt	i
COC(=O)C1CN(C2CC2)CCS(=O)(=O)N1Cc1cn(Cc2ccc(OC)cc2)nn1 (stereo not drawn)	nt	-3	0	0	3	nt
Cc1ccc(-c2nnc3ccc(SCC(=O)NCc4ccco4)nn23)cc1	3	-3	4	13	22*	i
COc1ncnc(-c2ccccc2)c1-c1ccccc1	-3	-3	0	4	2	i
Cc1cccc(NC(=O)CN2C(=O)N/C(=C/c3ccc(C)s3)C2=O)c1	-1	1	0	0	3	i
O=C(C(=O)N1CCN(C(=O)c2cccs2)CC1)c1cccc(C(F)(F)F)c1	nt	-2	0	-2	0	nt
Cc1ccc(-c2cc(-c3n[nH]c(=S)o3)c3ccccc3n2)cc1	-4	0	0	5	0	+
COc1ccc(CNc2nc(NCc3ccc(OC)c(OC)c3)n(C(=O)c3cccs3)n2)cc1OC	-3	-2	199*	1	1	i
CNc1nnc(-c2ccc(N(C)C)cc2)s1	-3	-10	40*	0	-5	nt
Cc1ccc(C2(c3ccccc3)NC(=O)N(CC(=O)N(C)C3CCS(=O)(=O)C3)C2=O)cc1C (stereo not drawn)	5	3	0	6	0	i
O=C1[C@H](c2ccccc2)[C@@H](c2ccccc2)N1c1ccncc1	0	-1	0	9	22*	i
COc1ccc([N+](=O)[O-])cc1NC(=O)C(C)Sc1nc(C)c(C)c(C)n1 (stereo not drawn)	-1	3	-1	-1	61*	i
CN1CCN(C(=O)Cn2ncc3c([nH]c4ccccc43)c2=O)CC1	-3	4	0	4	23*	i
Cc1cc(C)c(C)c(S(=O)(=O)Nc2ccccc2C(=O)O)c1C	1	3	1	-2	0	+
COC(=O)N/N=C1/C/C(=N\NC(=O)OC)c2ccccc21	-4	32*	0	-10	-8	i
CCc1nc2c(OCc3cc(Cl)cc(Cl)c3)cccn2c1N(C)C(=O)Nc1ccccc1OC	1	-2	0	-2	1	i
CC(OC(=O)Cn1[nH]c(=O)c2ccccc2c1=O)C(=O)Nc1ccc(F)cc1Cl (stereo not drawn)	3	7	0	13	50*	i
CC1CCN(c2ccc(NC(=O)C3CCCN3S(=O)(=O)c3ccc(F)cc3)cc2)CC1 (stereo not drawn)	2	1	0	-3	-6	i
O=C(O)c1ccc(N/N=C/c2cccc(C(F)(F)F)c2)cc1	-1	0	0	-6	-3	i
O=C(Nc1ccncc1)c1cc(C2CCCCN2C(=O)CCc2ccccc2)on1 (stereo not drawn)	-3	0	0	4	0	i
CC(=O)c1cccc(NCC(=O)N2CCN(S(=O)(=O)c3ccccc3)CC2)c1	0	-3	0	-2	-3	i
COc1ccc(NC(=O)C2(C)Cc3c(-c4cccc(NC(C)=O)c4)ccnc3O2)cn1 (stereo not drawn)	3	-2	0	1	-1	i
CC(C)(C)NC(=O)C[C@H]1C[C@H](C(=O)N2CCOCC2)[C@@]2(CCC3CCCC3)c3[nH]c4cc(-c5ccco5)ccc4c3CCN2C1=O	3	nt	nt	nt	nt	nt
SMILES	Rin1-Abl PPI inh	LEDGF integ inh	proKLK7 act	MBD2 inh	UHRF1 binding	Neddylation inh
O=C(CCN1C(=O)c2cccc3cccc(c23)C1=O)NCc1cccnc1	-4	0	2	-4	25*	i
Nc1ccc2c(c1)C(=O)Cc1ccccc1S2	-2	0	0	1	49*	i
Cc1ccc(NC(=S)NCC2CCN(C(C)c3ccccc3)C2)cc1C (stereo not drawn)	-1	1	0	1	23*	i
CC1CCN(Cc2nnnn2CCCC(=O)NC(c2ccccn2)C(F)(F)F)CC1 (stereo not drawn)	-3	28*	1	-6	-2	i
O=C1c2ccccc2-c2onc3ccc(N4CCCC4)c1c23	-18	-4	-2	1	23*	i
Cc1nnc(SCC(C)C)[nH]c1=O	2	2	-1	-5	22*	i
Cc1c(C2Nc3ccccc3C2C)[nH]c2ccccc12 (stereo not drawn)	nt	2	-1	-1	-1	nt
O=C(N/N=C/c1cc(Br)c(O)c(Br)c1)c1cc2c(ccc3ccccc32)o1	2	9	2	-3	-2	+
O=C(O)C1Nc2c(Cl)cc(Cl)cc2C2C=CCC12 (stereo not drawn)	1	nt	nt	nt	nt	i
Cn1nc(-c2ccccc2)c(CN2CCN(c3ncccn3)CC2)c1Cl	1	7	0	7	34*	i
CCC1(C)Cc2c(sc(NC(=S)NC(=O)c3ccccc3)c2C#N)CO1 (stereo not drawn)	-4	-2	0	3	1	i
CCC(CC)C(=O)Nc1cccc(C(=O)Nc2nnc(C)s2)c1	2	-3	-1	-4	23*	i
CCCOc1ccc(/C(O)=C2\C(=O)C(=O)N(c3ccccn3)C2c2ccccc2F)cc1C (stereo not drawn)	-16	3	3	2	-3	i
CC1CN(C2CCN(S(=O)(=O)c3ccc(F)cc3)CC2)CC(C)O1 (stereo not drawn)	0	-2	0	0	21*	i
CCN(CC)C(=S)SC1=CCS(=O)(=O)C1	1	6	1	7	26*	i
Cc1cccc(N/C=C(\[N+](=O)[O-])S(=O)(=O)c2ccccc2)c1C	1	0	0	-3	50*	i
COc1ccc(COC(=O)C2=C(C)NC(=O)NC2c2cc(OC)ccc2OC)cc1 (stereo not drawn)	3	-1	0	9	3	i
CCc1cc(-c2nnn(CCC3COCCO3)c2CC)cc(CC)c1-c1cn(Cc2ccc3ccccc3c2)nn1 (stereo not drawn)	-4	-3	0	-1	65*	i
CCNS(=O)(=O)c1ccc(NC(=O)Nc2ccccc2OC)cc1	2	6	-1	6	23*	i
O=C1CN(C(=O)CNCc2ccc(Cl)cc2)c2ccccc2N1	-2	-1	0	2	62*	i
CCCCn1c(=NC(=O)c2cccnc2)c(C(=O)OCC)cc2c(=O)n3ccccc3nc21	0	0	4	0	-1	nt

Screening data: PubChem, several laboratories
